From PubChem BioAssay (NCATS) come the findings set out here.

Records with an inconclusive call do not appear. Calls of active or inactive are those of the source. Calls follow the shape of the dose curve; as a rule, active = well fitted curve in the direction sought with a large enough effect; inconclusive = small, poorly fitted or top-dose-only effect, or another doubt; inactive = no such curve, though single readings can be large; an effect the other way counts as inactive or inconclusive.
Also: nearly all actives have a fitted effect of over 35% in size.
Potency is read from the fitted curve at half-maximal effect.

The nature of the first experiment: Quantitative highthroughput screen to assess conditional lethalithy of P12 Ichikawa cells grown in RPMI1640 with dialyzed fetal bovine serum (RPMI+ds) (AID 1963880).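 As to viability: 100% = DMSO wells and 0% = empty wells on each plate.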 As to conditions: ATP luminescence, 48 h; Potency: P12-Ichikawa viability; series mostly up to 45.8 µM; viability: at the top concentration. The method in brief: (§1)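 Each medium arm—HPLM with 10% dialyzed FBS, or RPMI1640 with 5 mM glucose and 10% untreated or dialyzed FBS—was screened against an 11-point, 3-fold compound titration for 48 h at 37 °C, with CellTiter-Glo luminescence as endpoint.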
For `COC1=CC(C)=C[C@@H](C)[C@@H](O)[C@@H](C)CC(C)=CC=C[C@H](OC)[C@H]([C@@H](C)[C@@H](O)[C@H](C)[C@@]2(O)C[C@@H](O)[C@H](C)[C@@H](C(C)C)O2)OC1=O`, the Potency was 66.2 nM (active).
For the compound `Cc1nc(-c2ccc(-c3ccc(C(=O)N4CCc5cc6c(cc54)C4(CCN(C)CC4)CO6)cc3)c(C)c2)no1`, the viability (in general, a read-out of living cells in per cent, often relative to untreated cells) was 105% (inactive).
Same read-out and setting: the value for `c1cc2c(cc1[C@H]1OC[C@H]3[C@H]1CO[C@H]3c1ccc3c(c1)OCO3)OCO2` was 104% (inactive).

The nature of another experiment: Quantitative highthroughput screen to assess conditional lethalithy of SEM cells grown in Human Plasma-Like Medium with dialyzed fetal bovine serum (HPLM+ds) (AID 1963882). As to conditions: SEM B-ALL cells in HPLM+ds, CellTiter-Glo viability, 48 h; series mostly up to 45.8 µM; viability: at the top concentration. The method in brief:
as §1
For orientation: In ATP-based viability assays light output follows the ATP content of the culture.
As for `CC(C)[C@]12O[C@@H]1[C@@H]1O[C@]13[C@]1(O[C@H]1C[C@@H]1C4=C(CC[C@@]13C)C(=O)OC4)[C@H]2O`, the Potency was 1.2 nM (active).
Still for that read-out and setting: as for `Cc1ccccc1-n1c(Cn2cnc3c(N)ncnc32)nc2cccc(C)c2c1=O`, the figure is 296 nM (active).
Consider `Cc1nc(-c2ccc(-c3ccc(C(=O)N4CCc5cc6c(cc54)C4(CCN(C)CC4)CO6)cc3)c(C)c2)no1`, for which the “viability” value is 105% (inactive).
With `CC(O)(CS(=O)(=O)c1ccc(F)cc1)C(=O)Nc1ccc(C#N)c(C(F)(F)F)c1` (stereo not drawn), the “viability” value is 75.3% (inactive).
Regarding `c1cc2c(cc1[C@H]1OC[C@H]3[C@H]1CO[C@H]3c1ccc3c(c1)OCO3)OCO2`, the “viability” value was 70.8% (inactive).
